About 79,000 compounds went through this panel and 15% of them were active in at least one assay; those are over-represented in the sample as a whole. Unmarked numbers belong to inactive results. Active and inactive are the calls of the source. No stated cut-off is given here; in the data, active means growth inhibition above about 70%; inactive means the rest.
Assays:
[1] = NCI Yeast Anticancer Drug Screen. Data for the rad50 strain (AID 155);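 further: 0% = growth of vehicle-only cultures of the same strain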; settings: S. cerevisiae rad50 strain growth inhibition, hits give high values
Summary of the method: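 Compounds were tested on a yeast strain with an engineered DNA damage repair alteration; the reported value is growth inhibition normalised to vehicle treatment.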

[2] = NCI Yeast Anticancer Drug Screen. Data for the mec2-1 strain (AID 157); settings: S. cerevisiae mec2-1 strain, hits give high values
Summary of the method: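 Growth inhibition is read against vehicle-treated controls after compound exposure of the mec2-1 yeast strain, which is defective in DNA damage repair or cell cycle control.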

[3] = NCI Yeast Anticancer Drug Screen. Data for the sgs1 mgt1 strain (AID 161);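 further: 0% = growth of cultures given vehicle only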; settings: S. cerevisiae sgs1 mgt1 strain, hits give high values
Summary of the method: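 Compounds are added to genetically altered yeast, and growth is compared with cultures given vehicle alone to give percent inhibition.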

[4] = NCI Yeast Anticancer Drug Screen. Data for the cln2 rad14 strain (AID 165);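 further: 0% = growth equal to vehicle treated cultures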; settings: S. cerevisiae cln2 rad14 strain, hits give high values
Summary of the method: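 Growth inhibition, relative to vehicle-treated controls, is the read-out. The test organism is a yeast strain with defined genetic alterations, cln2 rad14.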

[5] = NCI Yeast Anticancer Drug Screen. Data for the bub3 strain (AID 167); settings: S. cerevisiae bub3 mutant strain, hits give high values
Summary of the method: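 Growth of a checkpoint-deficient yeast mutant is measured after compound exposure. Values represent inhibition relative to vehicle.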

[6] = NCI Yeast Anticancer Drug Screen. Data for the mlh1 rad18 strain (AID 175); settings: S. cerevisiae mlh1 rad18 strain growth inhibition, hits give high values
Summary of the method: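 Cells of a genetically altered yeast strain, deficient in DNA damage repair, were treated with compound. Their growth was then compared with that of vehicle-treated cultures to give inhibition.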

[7] = at 5.0 µM (retest, dose inferred, filed as 0.5)
[8] = at 50.0 µM (retest, dose inferred, filed as 5.0)

Row | Structure (SMILES) | growth inhibition [1, 7] | growth inhibition [1, 8] | growth inhibition ([1]; at 50.0 µM) | growth inhibition [2, 7] | growth inhibition [2, 8] | growth inhibition ([2]; at 50.0 µM) | growth inhibition [3, 7] | growth inhibition [3, 8] | growth inhibition ([3]; at 50.0 µM) | growth inhibition [4, 7] | growth inhibition [4, 8] | growth inhibition ([4]; at 50.0 µM) | growth inhibition [5, 7] | growth inhibition [5, 8] | growth inhibition ([5]; at 50.0 µM) | growth inhibition [6, 7] | growth inhibition [6, 8] | growth inhibition ([6]; at 50.0 µM)
1 | Cc1cc(C2C(O)C(c3cc(C)on3)C2(C)O)no1 (configuration not stated) | 0% | 0% | 72.2% (active) | -12% | 13% | 38.5% | 3% | 5% | 62.6% | -2% | -7% | -24.1% | 2% | -1% | 8.1% | 16% | 17% | 50.2%
2 | CCCCCN(CCC)CCCCCCCCCN1CCCc2cc(OC)ccc21 | -8% | -2% | 97.3% (active) | -6% | -7% | 97.7% (active) | 2% | 2% | 62.9% | -7% | -10% | 97% (active) | -4% | -3% | 91% (active) | -5% | -5% | 98% (active)
3 | COC(=O)C(=Cc1c[nH]c2ccccc12)C(=O)OC | -12% | 0% | 11.6% | 4% | 2% | 30.3% | -1% | -6% | 4.55% | -1% | -4% | 16.3% | -3% | 2% | 10.6% | -18% | -17% | 10.8%
4 | NC(CSSCC(N)C(=O)Nc1ccc2ccccc2c1)C(=O)Nc1ccc2ccccc2c1 (configuration not stated) | 42% | 98% (active) | 88.6% (active) | 42% | 100% (active) | 91.7% (active) | 54% | 100% (active) | 91.7% (active) | 21% | 99% (active) | 90.3% (active) | 37% | 99% (active) | 89.5% (active) | 68% | 99% (active) | 88% (active)
5 | COC1OC(COC(=O)c2ccccc2)CC1F (configuration not stated) | 16% | -26% | 93.5% (active) | -8% | -22% | 94.8% (active) | -12% | -13% | 94% (active) | -24% | -2% | 91.8% (active) | 19% | 26% | 93.3% (active) | 18% | -54% | 92.2% (active)
6 | C/C(=N/Nc1ccc([N+](=O)[O-])cc1[N+](=O)[O-])C(=O)O | 11% | 69% | 95.3% (active) | 2% | 63% | 59.8% | -1% | 76% (active) | 97.5% (active) | -1% | 21% | 13.2% | -1% | 72% (active) | 98.5% (active) | -2% | 91% (active) | 96.8% (active)
7 | CCOC(CN(C)C(=O)Nc1ccc(Cl)c(Cl)c1)OCC | -31% | 52% | 63.7% | 2% | 61% | 32.7% | -15% | 56% | 58.6% | -17% | 45% | 67.8% | -26% | 71% (active) | 54.9% | -25% | 84% (active) | 38.7%
8 | CCC12C=CCN3CC[C@@]4(c5cc([C@@]6(C(=O)OC)C[C@@H]7CN(CCc8c6[nH]c6ccccc86)C[C@](O)(CC)C7)c(OC)cc5N(C)[C@H]4[C@@](O)(C(=O)OC)[C@@H]1OC(=O)CCCCCCCCCCCN1C(=O)C=CC1=O)[C@H]32 (some centres not stated) | 16% | 98% (active) | 88.5% (active) | 42% | 99% (active) | 92.4% (active) | 35% | 98% (active) | 92.7% (active) | 16% | 95% (active) | 90.5% (active) | -23% | 96% (active) | 91% (active) | 32% | 98% (active) | 91.5% (active)
9 | N=Cc1cc([N+](=O)[O-])ccc1O | -5% | 94% (active) | 96.8% (active) | -1% | 98% (active) | 93% (active) | -2% | 93% (active) | 98.5% (active) | 16% | 95% (active) | 94.5% (active) | -20% | 96% (active) | 71.3% (active) | 12% | 98% (active) | 98.2% (active)
10 | COc1cc2c(cc1OC)c1c(OC)c(OC)cc3c1c1c2sc(=S)n1CC3 | 4% | 59% | 93% (active) | 14% | 46% | 96.9% (active) | 11% | 55% | 96.1% (active) | 5% | 14% | 93.8% (active) | 4% | 33% | 95.4% (active) | 5% | 53% | 99% (active)
11 | COc1nc(NC2OCC(O)C(O)C2O)c(Cl)c(=O)n1C (configuration not stated) | 0% | -1% | -15.4% | -1% | -5% | -3.7% | -2% | -3% | 11.4% | -1% | -3% | 30.4% | -2% | -4% | 10.2% | -5% | -7% | -7.85%
12 | O=C(CC[P+](c1ccccc1)(c1ccccc1)c1ccccc1)c1ccccc1 | 10% | 78% (active) | 94.8% (active) | 6% | 92% (active) | 94.8% (active) | 4% | 74% (active) | 86.2% (active) | -3% | 71% (active) | 95.6% (active) | 7% | 79% (active) | 94.8% (active) | 3% | 84% (active) | 93.1% (active)
13 | S=C(Nc1ccccc1)[S][Sb]([S]C(=S)Nc1ccccc1)[c]1ccccc1 | -5% | 80% (active) | 41.4% | -6% | 98% (active) | 20% | -56% | 77% (active) | 43.1% | -8% | 34% | 12.1% | -11% | 25% | 3.15% | -2% | 94% (active) | 63.4%
14 | COC(=O)C(=O)C(=O)C1CCCC(c2ccccc2)C1=O (configuration not stated) | 1% | 96% (active) | 96.3% (active) | 0% | 97% (active) | 98% (active) | 1% | 53% | 71.6% (active) | 2% | 98% (active) | 94.8% (active) | -11% | 98% (active) | 97.8% (active) | -10% | 97% (active) | 96.4% (active)
15 | CC(=O)CC1CCC(=O)/C=C/C(=O)OC(CC(C)=O)CCC(=O)/C=C/C(=O)O1 (configuration not stated) | 20% | 38% | 16.3% | 14% | 47% | -13.5% | 11% | 42% | -6.3% | 5% | 27% | 23.1% | 9% | 82% (active) | -17.1% | 17% | 56% | -81.7%
16 | C/C=C(\C)[C@H](O)C(COCc1ccccc1)NS(=O)(=O)c1ccc(C)cc1 (some centres not stated) | -5% | 44% | 30.1% | -3% | 26% | 98.5% (active) | -7% | 43% | 36.8% | -2% | 47% | 22.6% | -3% | 51% | 97.5% (active) | -4% | 36% | 58.5%
17 | Nc1ccccc1CC(c1c[nH]c2ccccc12)c1c[nH]c2ccccc12 | 4% | 7% | 94% (active) | 1% | 17% | 95% (active) | 1% | 10% | 94.4% (active) | 93% (active) | -7% | 90.5% (active) | 2% | 26% | 93% (active) | 4% | 27% | 93.8% (active)
18 | O=C(Cn1nnc2ccccc21)N1CCN(c2ccccc2)CC1 | -2% | 3% | 32.8% | 4% | 3% | 33.8% | -1% | 5% | -2.35% | -6% | 3% | 43.8% | -1% | 1% | 14.9% | -3% | 3% | -7.75%
19 | Cc1cc[c]([Sn]([Cl])([O][Sn]([Cl])([c]2ccc(C)cc2)[c]2ccc(C)cc2)[c]2ccc(C)cc2)cc1 | 17% | 57% | 84.7% (active) | 15% | 55% | 89.2% (active) | 29% | 63% | 85.8% (active) | 2% | 35% | 83.1% (active) | 16% | 67% | 86.7% (active) | 26% | 54% | 91.3% (active)
